Assay outcomes (PubChem BioAssay)
IL-1B inflam inh = inhibitors of inflammasome signaling (IL-1 beta secretion) | THP-1 LPS/ATP IL-1B secretion, AlphaLISA, 16 h; active compounds read low | activity change, % at 57.5 µM | actives 4.7% (n = 360,000); in the data active = activity change below about -50%; inconclusive = mostly about -30% to -49%
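Secreted IL-1B measured by AlphaLISA bead assay after 16 h compound exposure of THP-1 cells; compounds (final up to 57.5 uM) added 1 h before LPS (250 ng/mL) and ATP (1.25 mM) stimulation; lower signal means less secretion.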
DT40 TDP1 no CPT = qHTS for Inhibitors of human tyrosyl-DNA phosphodiesterase 1 (TDP1): qHTS in cells in absence of CPT | DT40 Tdp1-/- hTDP1 cells, no CPT, ATP luminescence, 48 h | Potency, µM (top dose mostly 46.2 µM), for inactives: at the highest dose activity change, negative = growth inhibition, hits mostly inhibitors | actives 15% (n = 420,000) | AID 686978, 2013; also: potency is read from the fitted curve at half-maximal effect; nearly all actives have a fitted effect of over 55% in size
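Camptothecin absent (DMSO only). Human TDP1-complemented DT40 knockout cells, 400 cells/well, 37 °C for minimum 48 hr; ATP measured via CellTiter-Glo, 30 min dark incubation, luminescence.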
HT1080 IDH1KD tx = kills HT-1080 cells with IDH1 knockdown; actives 2% (n = 360,000); HT-1080 IDH1 knockdown viability, ATP luminescence, 48 h; Potency, µM (highest dose often 46.1 µM), without a hit: at the top dose activity, negative = toxicity, most hits filed as cytotoxic;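 also: potency is read from the fitted curve at half-maximal effect; 0% = DMSO wells and -100% = cell-free medium wells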
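Cytotoxicity counter-line: IDH1KD HT-1080, 48 h, CellTiter-Glo. Curves classed by r2, magnitude and activity.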
HT1080NT lethal = kills 2HG-producing HT-1080-NT fibrosarcoma cells; actives 1.6% (n = 360,000); Potency, µM (series often up to 46.1 µM), inactives show at the highest dose activity, negative = less viability, hits mostly cytotoxic; HT-1080-NT fibrosarcoma viability, CellTiter-Glo ATP luminescence, 48 h;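 also: NT is the 2HG producing partner of a matched IDH1 knockdown line; potency is read from the fitted curve at half-maximal effect; 0% = DMSO-treated cells and -100% = media-only wells without cells; nearly all actives have a fitted effect of over 55% in size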
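Compounds were tested in concentration-response format on HT-1080-NT cells for 48 hours at 37 degrees C. Cell viability came from CellTiter-Glo luminescence; curves were classified by r2, response magnitude and activity.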
DT40 TDP1 CPT = DT40-hTDP1 cell growth loss with CPT. chicken DT40 Tdp1-/-;hTDP1 cells + 20 nM CPT, ATP luminescence, 48 h. Potency, µM (series often up to 46.2 µM), without a hit: at the top dose activity change, negative = growth inhibition, actives largely listed as inhibitors. actives 12% (n = 420,000). AID 686979; also: potency is read from the fitted curve at half-maximal effect; nearly all actives have a fitted effect of over 55% in size
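Chicken DT40 Tdp1-/- cells complemented with human TDP1, 400 cells/well, exposed to compounds plus 20 nM camptothecin for at least 48 h at 37 C; viability read as ATP content by CellTiter-Glo luminescence.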
Numbers without * were called inactive; u = inconclusive; x = no result shown; [ ] = dose if it differs, or a comment. A selection: hits, their analogues and other compounds. The true share with any hit is near 19%. Unless noted, calls follow the shape of the dose curve; as a rule, active = well fitted curve in the direction sought with a large enough effect; inconclusive = small, poorly fitted or top-dose-only effect, or another doubt; inactive = no such curve, though single readings can be large; an effect the other way counts as inactive or inconclusive. Unless noted, % is scaled to controls: 0 for no effect and ±100 for the full control effect.

SMILES	IL-1B inflam inh	DT40 TDP1 no CPT	HT1080 IDH1KD tx	HT1080NT lethal	DT40 TDP1 CPT
CCN(Cc1cccs1)C(=O)CN1C(=O)NC2(CCCc3ccccc32)C1=O (stereo unspecified)	-28	-19%	-5%	-1%	21µM*
N#CCCN(Cc1ccccc1)C(C(=O)NC1CCCCC1)C1CC1 (stereo unspecified)	8	15µM*	0%	13%	16µM*
Cc1cc(-c2ccnc(-n3ncc(C(=O)NCc4cccnc4)c3C3CC3)n2)c(C)s1	x	u	x	x	-12%[9.04 µM]
COc1ccccc1N1CCN(S(=O)(=O)c2ccc(F)c(C(=O)Nc3ccc(C)c(F)c3)c2)CC1	x	u	x	x	16µM*
COc1ccc(NC(=O)CC2CC3CCC2C3)cn1 (stereo unspecified)	-16	-6%	-9%	4%	-7%
CN1CCN(c2ccc(NC(=S)NC(=O)c3cccc4c(Br)cccc34)cc2)CC1	-17	18µM*	-6%	-23%	21µM*
CCN(CC)c1ccc(S(=O)(=O)N2CCOCC2)cc1NC(=O)Nc1ccccc1	13	21µM*	-6%	12%	u
O=C1CCN(CCc2ccccc2)CCN1[C@H](CO)Cc1ccccc1	2	-26%	2%	1%	-21%
O=C(CSc1ncnc2sc(-c3ccccc3)cc12)NC1CCS(=O)(=O)C1 (stereo unspecified)	-66*	15µM*	2%	2%	-52%
O=C(OCC(=O)N1CCCC1=O)c1ncc(Cl)c(Cl)c1Cl	-13	-4%	2%	-2%	-5%
COC(=O)[C@@]1(Cc2ccc(F)cc2)[C@H]2C(CC(=O)C(=O)N3CCCC3)C(=O)C[C@H]2CN1C(=O)c1ccccc1 (stereo partly specified)	-70*	u	u	u	u
Cc1ccc(S(=O)(=O)Nc2ccc3c(c2)c2c(n3S(=O)(=O)c3ccc(C)cc3)CCCC2=O)cc1	25	8.2µM*	-15%	-5%	5.8µM*
Cc1ccc(C2CC(=O)Nc3c2ccc2ccccc32)cc1[N+](=O)[O-] (stereo unspecified)	-30	u	u	-25%	-24%
O=C(Nc1ccncc1)c1ccccc1F	u	-26%	-1%	-11%	u
O=C(CC1C(=O)NCCN1CCCc1ccccc1)NCCc1ccccc1Cl (stereo unspecified)	-4	u	-4%	-2%	u
CC(=O)NCCc1nc2cc(NC(=O)COc3cccc(C)c3)ccc2n1C	12	-11%	18%	u	-11%
Nn1cc(-c2ccccc2)nc1SCC(=O)Nc1ccc(S(N)(=O)=O)cc1	-15	-10%	-4%	-8%	-4%
COC(=O)CCC(=O)NC1CC(C)(C)Cc2c1cnn2-c1ccc(F)cc1 (stereo unspecified)	26	u	-6%	-6%	0.58µM*
CC(=O)c1c(C)[nH]c(C(=O)NC(C)c2ccccc2)c1C (stereo unspecified)	40	16µM*	-6%	-13%	u
CCN(CC)S(=O)(=O)c1ccc(NC(=O)C2CCCN(C(=O)c3ccc(Cl)cc3)C2)cc1 (stereo unspecified)	-9	23µM*	-3%	-5%	16µM*
COc1ccc(-c2oc3ccc(-c4ccc(OC)nc4)cc3c2-c2ccc(OC)cc2)cc1	-7	15µM*	3%	6%	u
CCc1cccc2c(C=C(C#N)C#N)cn(CC(=O)N3CCCCCC3)c12	0	-13%	6%	0%	-20%
CC(C)(C)C1(C)OC(=O)C(=Cc2ccc(OCC(=O)Nc3ccccc3)cc2)C(=O)O1 (stereo unspecified)	6	-25%	-1%	2%	-18%
O=C(Nc1ccc2c(c1)OCCO2)C(c1ccccc1F)n1c(=O)c(-c2ccco2)nc2ccccc21 (stereo unspecified)	-14	u	-5%	-3%	8.2µM*
COc1ccc(C(=O)Nc2ccc3nc(C)sc3c2)cc1OC	-58*	-17%	2%	7%	0%
SMILES	IL-1B inflam inh	DT40 TDP1 no CPT	HT1080 IDH1KD tx	HT1080NT lethal	DT40 TDP1 CPT
CC(=O)Nc1ccc(C(=O)/C=C/c2ccco2)cc1	-7	u	0%	1%	21µM*
CN(C)/C=C/C(=O)/C=C/c1ccc(Cl)cc1	-100*	u	u	12µM*	-2%
CN(C)c1ncc2nc(-c3ccc(F)cc3)c(=O)n(C[C@H]3CCCO3)c2n1	x	-2%	x	x	-4%
CN(C)CCNC(=O)c1onc(CSc2ccc(F)c(F)c2)c1C(=O)NCCN(C)C	u	16µM*	-20%	-22%	-26%
CC[N+]1(C)CCC(=C2c3ccccc3CC(=O)c3sccc32)CC1 (stereo unspecified)	-9	-16%	0%	0%	-19%
CC(=O)Oc1cccc(N2C(=O)c3ccc(C(=O)Nc4c[nH]c(=O)[nH]c4=O)cc3C2=O)c1	8	-1%	17%	1%	-2%
Cc1ccc(S(=O)(=O)Nc2ccc3c(c2)nc2n3CCN(Cc3ccccc3)C2)cc1	-69*	u	-22%	-14%	16µM*
Cc1ccc(C)c(NC(=O)C2CCCN2C(=O)NC2CCCCC2)c1 (stereo unspecified)	48	3%	7%	6%	9%
Cc1nc2ccc(C(=O)Nc3cccc([N+](=O)[O-])c3)cc2s1	-6	18µM*	9%	8%	u
O=C(Nc1cccc([N+](=O)[O-])c1)c1cccc(C(=O)Nc2cccc([N+](=O)[O-])c2)c1	-22	7.3µM*	5%	1%	u
CCC(=Nc1ccccc1)C1=C(O)CCCC1=O	6	-10%	u	-2%	32%
CCN(CC)CCOC(=O)/C=C/c1ccccc1OC	-8	-23%	-1%	0%	-2%
COc1cccc(Cn2c(=O)c(CCc3ccccc3)nc3cncnc32)c1	x	u	x	x	-28%
Cc1ccc(S(=O)(=O)/N=C(\CN2CCCCC2)N2CCOCC2)cc1	-7	-11%	9%	-1%	-22%
Cc1ccc(C)c(N2CCN(CCCNC(=O)c3ccc4nc(C(C)C)oc4c3)CC2)c1	x	3.7µM*	x	x	7.3µM*
O=C(c1cn(-c2ccccc2)nc1-c1cccc([N+](=O)[O-])c1)N1CCCCC1	-95*	u	3%	0%	-16%
Cc1cccc(NC(=O)NCC2CCN(c3ccc(S(=O)(=O)N4CCOCC4)cc3)CC2)c1	-12	u	-11%	-11%	u
Cc1ccc(NC(=Nc2ccc(Br)cc2)N2CCOCC2)cc1C	-66*	21µM*	u	u	u
Cn1cc([C@]2(O)C(=O)N(c3ccccc3)c3ccccc32)c2ccccc21	u	u	-23%	-30%	u
CCOC(=O)c1c(NC(=O)CN2CCCCC2)sc2c1CCN(C(=O)OCC)C2	-86*	u	u	u	u
Cc1cccc(C)c1NS(=O)(=O)c1ccc2c(c1)[C@H]1C=CC[C@H]1[C@@H](c1ccc(Cl)cc1)N2	x	13µM*	x	x	16µM*
Cn1nc(-c2ccccc2F)c2cc(C(=O)NCCc3ccc(Cl)cc3)sc21	x	16µM*	x	x	u
CS(=O)(=O)N(CC(=O)N1CCN(c2ccccc2)CC1)c1cc(C(F)(F)F)ccc1Cl	6	-26%	0%	-1%	u
CCOc1ccc(C2NC(=O)NC(C)=C2C(=O)OCc2ccccc2)cc1 (stereo unspecified)	u	u	u	u	-29%
